Consider 27 molecules from ChEMBL document CHEMBL3433997, “St. Jude Leishmania screening dataset” (2016).

Where “and” joins values, the source holds several entries; their conditions need not be identical. Identical values can stand only once.

Assay type in all cases: functional
Assay [1] deals with Solute carrier family 2, facilitated glucose transporter member 1 (Homo sapiens) (UniProt P11166). In words: ST_JUDE_LEISH: Cytotoxicity at 2uM final concentration against transgenic Leishmania Mexicana promastigotes LmGLUT1 that are glucose transport deficient and complemented with the human glucose transporter GLUT1. Activity is measured by DNA content using SYBR green in vitro.
Solute carrier family 2, facilitated glucose transporter member 1 (Homo sapiens), sequence (P11166 whole entry): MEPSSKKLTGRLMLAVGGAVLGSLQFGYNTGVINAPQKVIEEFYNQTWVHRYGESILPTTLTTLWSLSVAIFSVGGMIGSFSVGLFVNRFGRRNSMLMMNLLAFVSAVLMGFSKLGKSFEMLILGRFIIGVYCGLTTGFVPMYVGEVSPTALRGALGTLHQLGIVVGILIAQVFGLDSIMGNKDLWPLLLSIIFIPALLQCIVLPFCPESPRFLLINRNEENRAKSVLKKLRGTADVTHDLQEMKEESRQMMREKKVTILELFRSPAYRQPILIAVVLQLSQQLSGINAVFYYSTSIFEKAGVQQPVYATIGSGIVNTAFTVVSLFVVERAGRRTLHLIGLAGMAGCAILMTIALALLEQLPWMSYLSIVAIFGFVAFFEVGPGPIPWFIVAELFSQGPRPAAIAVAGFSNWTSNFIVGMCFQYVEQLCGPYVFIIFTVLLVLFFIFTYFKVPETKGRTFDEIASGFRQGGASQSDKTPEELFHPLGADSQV

Assay [2] deals with Hexose transporter 1 (Plasmodium falciparum) (UniProt O97467). In words: ST_JUDE_LEISH: Cytotoxicity at 2uM final concentration against transgenic Leishmania Mexicana promastigotes LmPfHT that are glucose transport deficient and complemented with the Plasmodium falciparum hexose transporter. Activity is measured by DNA content using SYBR green in vitro.
For assay [3], the target named is Glucose transporter (Leishmania mexicana) (UniProt O61059). The assay is described as follows: ST_JUDE_LEISH: Cytotoxicity at 2uM final concentration against transgenic Leishmania Mexicana promastigotes LmGT2 that are glucose transport deficient and complemented with the L. Mexicana glucose transporter 2. Activity is measured by DNA content using SYBR green in vitro.

On to `CC[C@H]1CN2CC[C@@H]1C[C@H]2[C@H](O)c1cc(N2CCC(O)(c3ccccc3)CC2)nc2ccc(OC)cc12`, for which the figures for the inhibition in assay [1], in assay [2] and in assay [3] were 5.33%, 4.26% and 1.87%, respectively.
For `Oc1ccc(CN2CCN(CCOC(c3ccc(F)cc3)c3ccc(F)cc3)CC2)cc1Cl`, in that order: 4.68%, -0.31% and -0.74%.
On to `O=C(/C=C/c1ccc(Cl)c(Cl)c1)N1CCC(CN2C3CCC2CC(c2c[nH]c4ccccc24)C3)CC1` (stereo unspecified), for which the inhibition was 2.43% in assay [1], 1.51% in assay [2] and 0.89% in assay [3].
Take `N=c1c2c(n(Cc3ccc(Cl)cc3Cl)c3c1CCC3)CCCC2`: the inhibition in assay [1] came to 17.8%; in assay [2], 26.7%; in assay [3] it was 6.7%.
For `CC[C@H]1CN2CC[C@@H]1C[C@H]2[C@H](O)c1cc(-c2ccc(Cl)c(Cl)c2)nc2ccc(O)cc12`, the results for the inhibition in assay [1], in assay [2] and in assay [3] were -0.36%, -1.15% and -0.47%, respectively.
`CC(=O)C1(c2ccccc2)CCN(CCC2(c3ccc(Cl)c(Cl)c3)CN(C(=O)C3CCCCC3)CCO2)CC1` (stereo unspecified): the inhibition in assay [1] worked out at 4.85%; in assay [2], 2.27%; in assay [3], 3.92%.
Consider `O=C(NC1CCC(CN2CCC(c3c[nH]c4ccccc34)CC2)CC1)c1[nH]c(=O)[nH]c(=O)c1F` (stereo unspecified), for which the results for the inhibition in assay [1], in assay [2] and in assay [3] were -0.09%, 0.08% and -0.11%, respectively.
Consider `CS(=O)(=O)Nc1ccc2[nH]cc(C3CCN(CC4CCN(C(=O)/C=C/c5ccc(Cl)c(Cl)c5)CC4)CC3)c2c1`, for which the inhibition in assay [1] turned out to be 4.43%; in assay [2], 3.49%; in assay [3], 4.09%.
Take `CN(C(=O)OCc1ccccc1)C1CCC(CCN2CCC3(CC2)C(=O)NCN3c2cccc(C(F)(F)F)c2)(c2ccccc2)CC1` (stereo unspecified): the inhibition was determined as 2.48% in assay [1], 1.12% in assay [2] and 2.55% in assay [3].
Turning to `COc1ccc(OC)c(C(O)C(C)NCc2cc(Cl)ccc2O)c1` (stereo unspecified), the values for the inhibition in assay [1], in assay [2] and in assay [3] were 0.78%, 1.14% and 1.94%, respectively.
For the molecule `O=C(/C=C/c1ccc2ccccc2c1)NC1CCC(CN2CCC(c3c[nH]c4ccccc34)CC2)CC1` (stereo unspecified), the inhibition in assay [1] turned out to be 1.06%; in assay [2] it was 1.84%; in assay [3], 3.4%.
For `O=C(/C=C/c1ccc(Cl)c(Cl)c1)NC1CCC(N2CCC(c3c[nH]c4ccc(O)cc34)CC2)CC1` (stereo unspecified), the inhibition in assay [1] worked out at 1.81%; in assay [2], 1.52%; in assay [3], 2.5%.
As for `COc1ccc(C=CC(=O)NC2CCC(CN3CCC(c4c[nH]c5ccccc45)CC3)CC2)cc1` (stereo unspecified), the inhibition was 3.28% and -0.32% in assay [1]; 1.24% and -0.89% in assay [2]; -5.37% and -4.75% in assay [3].
With `CCCCCC(C)C(C)c1cc(O)c2c3c(c(=O)oc2c1)CN(Cc1ccccc1)CC3` (stereo unspecified), the inhibition in assay [1] is 2.03%; in assay [2], 0.04%; in assay [3], -0.43%.
On to `CCCc1c(C(=O)NC2CCC(CN3CCC(c4c[nH]c5ccccc45)CC3)CC2)cnn1-c1c(Cl)cc(Cl)cc1Cl` (stereo unspecified), for which the inhibition in assay [1] turned out to be 4.74%; in assay [2], 3.29%; in assay [3], 3.07%.
Turning to `O=C(/C=C/c1ccc(Cl)c(Cl)c1)NCCC1CCC(N2CCC(c3c[nH]c4ccc(O)cc34)CC2)CC1` (stereo unspecified), the inhibition in assay [1] stood at 0.48%; in assay [2] it was 3.87%; in assay [3], 1.36%.
As to `O=C(NC1CCC(CN2CCC(c3c[nH]c4ccccc34)CC2)CC1)c1cnn(-c2ccccc2)c1-c1ccccc1Cl` (stereo unspecified), the inhibition was determined as 4.74% in assay [1], 10.3% in assay [2] and 3.95% in assay [3].
Take `CCc1nc(N)nc(N)c1-c1cccc(Cl)c1`: the inhibition in assay [1] was determined as 2.71%; in assay [2], 2.32%; in assay [3], 3.02%.
For the molecule `C/C=C1/CN2CC[C@H]1C[C@H]2[C@H](O)c1ccnc2ccc(OC)cc12`, the inhibition is -0.87% in assay [1], -2.22% in assay [2] and 2.08% in assay [3].
Turning to `O=C(NCc1ccc(S(=O)(=O)N2CCC(CN3CCC(c4c[nH]c5ccccc45)CC3)CC2)s1)c1ccccc1`, the inhibition in assay [1] was 3.85%; in assay [2], 3.63%; in assay [3], 3.02%.
For the molecule `CCCc1cc(O)c2c3c(c(=O)oc2c1)CN(C)CC3`, the inhibition in assay [1] was determined as 0.29%; in assay [2] it was 0.97%; in assay [3], 1.39%.
As to `CCOC(=O)c1c(C)n(C2CCCCCC2)c2cc(Br)c(O)cc12`, the inhibition in assay [1] was 2.52%; in assay [2] it was 0.67%; in assay [3] it was 4.54%.
For `O=C(/C=C/c1ccc(Cl)c(Cl)c1)NCCCCCN1C2CCC1CC(c1c[nH]c3ccc(O)cc13)C2` (stereo unspecified), the inhibition in assay [1] was 0.54% and -0.84%; in assay [2], 2.4% and -2.77%; in assay [3], -3.07% and -2.2%.
As for `COC(=O)c1ccc(CC(C)NCC(O)c2cccc(Br)c2)cc1` (stereo unspecified), the inhibition in assay [1] is -0.96%; in assay [2], -1.92%; in assay [3], 2.26%.
For `CCC1=C[C@@H]2CN(C1)Cc1c([nH]c3ccccc13)[C@@](C(=O)OC)(c1cc3c(cc1OC)N(C)[C@H]1[C@@](O)(C(=O)OC)[C@H](O)[C@]4(CC)C=CCN5CC[C@]31[C@@H]54)C2`, the figures for the inhibition in assay [1], in assay [2] and in assay [3] were 2.2%, 4.15% and 2.69%, respectively.
As for `Cc1cc(N)nc2cc(CNCCc3ccccc3Br)ccc12`, the inhibition in assay [1] is 0.26%; in assay [2], 0.02%; in assay [3] it was -0.67%.
`Cc1ccc(C[C@@H](C)NC[C@H](O)c2cccc(C(F)(F)F)c2)cc1`: the inhibition was 3.18% in assay [1], 3.1% in assay [2] and 2.92% in assay [3].
